# High-throughput results as filed in PubChem BioAssay.
# Pf growth 48h: P. falciparum growth inhibition at 48 hours (one generation) | P. falciparum luciferase growth in erythrocytes, 48 h | Potency, µM (highest dose often 28.7 µM), inactives show top-dose activity change, negative = inhibition, usual class: inhibitors | 310,000 compounds, 5.9% hits | AID 504832; also: potency is read from the fitted curve at half-maximal effect; % is scaled to controls: 0 for no effect and ±100 for the full control effect
#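 In quantitative HTS format, infected erythrocytes bearing luciferase-reporter parasites were treated for a single generation at 37 C. Luminescence after adding detection reagent served as the growth measure.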
# Shiga inhibitor: inhibitors of Shiga toxin in Vero cells | AID 2315 | 290,000 compounds, 9.2% hits | inhibition, % at 38.7 µM | Vero cells, Shiga toxin protein synthesis inhibition reporter; in the data active = inhibition mostly above about 28%, no sharp cut-off; inactive = mostly below about 43%; also: 0% is about no effect
# Cycloheximide cs: affects cycloheximide protein synthesis inhibition readout, counter-screen; 300,000 compounds, 12% hits; cell reporter, cycloheximide protein synthesis inhibition counterscreen; AID 2314; max response, %; in the data active = max response mostly above about 13%, no sharp cut-off; inactive = mostly below about 14%; also: read at 38.3 µM for the half of the compounds with a filed dose; 0% is about no effect
# Pf growth 96h: P. falciparum growth inhibition at 96 hour, primary screen for plastid delayed-death inhibitors | P. falciparum luciferase reporter growth, 96 h | Potency, µM (highest dose often 28.7 µM), for the others: at the top dose activity change, negative = inhibition, hits mostly inhibitors | 320,000 compounds, 6.9% hits; also: potency is read from the fitted curve at half-maximal effect; % is scaled to controls: 0 for no effect and ±100 for the full control effect
#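 Parasite growth measured via integrated firefly luciferase reporter in P. falciparum. Infected erythrocytes at 2% hematocrit, 0.05% parasitemia final were treated 96 hours at 37 C under 5% CO2, and luminescence was read.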
# An asterisk follows results filed as active; i = inactive; ? = inconclusive; · = no result given. Sampled rows, rich in hits. Any-hit rate of the full collection: about 21%. Unless noted, calls follow the shape of the dose curve; as a rule, active = well fitted inhibition curve with a large enough effect; inconclusive = small, poorly fitted or top-dose-only effect, or another doubt; inactive = no such curve, though single readings can be large or run the other way.
SMILES,Pf growth 48h,Shiga inhibitor,Cycloheximide cs,Pf growth 96h
CN(CC(=O)Nc1cccc(F)c1)C(=O)CC1CC2CCC1C2 (stereo not drawn),?,-3,-2,?
COc1ccc(CCNC(=O)C2CCN(C(=O)c3ccc(Br)cc3)CC2)cc1OC,-15%,·,2,218%
Cc1c(CCC(=O)NCCCn2ccnc2)c(=O)oc2cc3occ(C(C)(C)C)c3cc12,?,-6,-5,?
COc1cc(C(O)C(=O)O)ccc1O (stereo not drawn),10%,·,·,0%
C=C(C)CSc1nc2c(cc1C#N)CCC2,-3%,5,-1,15µM*
Cc1cc(OC(=O)CCNC(=O)OC(C)(C)C)c2c3c(c(=O)oc2c1)CCC3,4.7µM*,21,-2,4.7µM*
Cc1cccc(-n2nc3c(c2NC(=O)c2ccc4c(c2)OCO4)CS(=O)(=O)C3)c1C,-23%,18,-6,20%
COCc1nnc(NC(=O)c2ccco2)s1,18%,14,-1,·
COc1ccc2cc3cc(C(=O)NCCCN4CCc5ccccc5C4)sc3nc2c1,?,71*,35*,?
COc1c(C)cccc1C(=O)NC(=S)Nc1ccccc1N1CCCC1,?,12,30*,?
Cc1ccc(-c2nn3cnnc3c3ccccc23)cc1C,?,-6,-2,?
CCOC(=O)CC(=O)CSc1nc(-c2cccnc2)cc(C)c1C#N,31%,-18,-2,-5%
COc1ccc(CCn2c(=S)[nH]c3ccc(N4CCOCC4)cc3c2=O)cc1OC,10µM*,-7,-2,?
CC(=O)c1cccc(OCc2cc(C(=O)NCCC3=CCCCC3)no2)c1,17%,101*,42*,-2%
Cc1ccc(C(c2cc(Cl)c3cccnc3c2O)N2CCN(C)CC2)cc1 (stereo not drawn),4.1µM*,37,21,?
COc1ccc(C(=O)Nc2nnc(-c3ccccc3)s2)cc1,104%,4,12,39%
CC(C)Cc1nnc(NC(=O)c2ccc3c(c2)OCCO3)s1,396%,·,·,473%
COc1ccc(C2=NN(S(=O)(=O)c3ccccc3)C(c3ccccc3)C2)cc1 (stereo not drawn),?,34,3,6.6µM*
CN(Cc1cn(-c2ccccc2)nc1-c1ccc2c(c1)OCO2)Cc1nccn1C,12µM*,-11,1,10%
COc1ccc(C)cc1NC(=O)CNC(C)C(=O)Nc1ccc(C(C)=O)cc1 (stereo not drawn),-9%,-7,-1,?
Cc1ccc(C(=C2C3C=CC2C2C(=O)NC(=O)C32)c2ccc(C)cc2)cc1 (stereo not drawn),·,-13,-4,14%
COc1ccc(-c2csc(-c3cccs3)n2)c(OC)c1,i,70*,34*,439%
Cc1cccc(-n2c(N)c(C(=O)NCCN3CCOCC3)c3nc4ccccc4nc32)c1,·,-13,-3,9.3µM*
O=c1c(-c2ccc3c(c2)OCCO3)coc2c(CN3CCOCC3)c(O)ccc12,-30%,33*,39*,12µM*
CCOCCCn1c(C)nc2c(c1=O)c1nc3ccccc3nc1n2CCC1=CCCCC1,?,21,1,2.6µM*
SMILES,Pf growth 48h,Shiga inhibitor,Cycloheximide cs,Pf growth 96h
O=C(Nc1ccccc1)N(Cc1ccccc1)C1=NCCS1,-17%,-5,3,?
OC1OC[C@@H](O)[C@H](O)[C@H]1O (stereo partly drawn),11%,-7,-7,0%
O=C(c1cc(Br)c[nH]1)N1CCSCC1,13%,-5,6,17%
CNS(=O)(=O)c1cccc(C(=O)OCC(=O)Nc2sc3c(c2C#N)CCCCC3)c1,22%,44*,26*,12%
Cc1ccc(NC(=O)CCc2c(C)nn(-c3ccc(N4CCOCC4)nn3)c2C)c(C)c1,11%,35,-2,238%
COc1cccc(NC(=O)Nc2cc(C(=O)O)ccc2N2CC3CC(C2)c2cccc(=O)n2C3)c1 (stereo not drawn),-7%,15,-5,1.5µM*
COc1ccc(C(=O)NCC(=O)NCC(=O)OCC(=O)C(C)(C)C)cc1,-4%,-1,0,9%
Cc1ccc(S(=O)(=O)NC(C(=O)N2CCN(S(=O)(=O)c3cccc(F)c3)CC2)C(C)C)cc1 (stereo not drawn),?,·,·,16%
COc1ccc(CCNC(=O)C(C(=O)c2ccc(F)cc2)n2ccccc2=O)cc1OC (stereo not drawn),0%,7,11,?
Cc1cnc(NC(=O)c2ccco2)s1,188%,125*,34*,181%
CCC(=O)Nc1cc(C(=O)N2CCC3(CC2)OCCO3)ccc1S(=O)(=O)c1ccc(C)cc1,19%,28,-5,3.7µM*
S=C(NCCc1ccc(Cl)cc1)NC1CCCC1,-8%,71*,44*,?
Cc1ccc(C)c(OCc2nnc(NC(=O)c3ccco3)s2)c1,8%,-9,-2,10µM*
CS(=O)(=O)Nc1ccc(C(=O)NCCSC2CCCCC2)cc1,·,18,9,29%
